Measurements as given in ChEMBL document CHEMBL3988442, “University of Dundee, Small-Polar-MMV Screening Library” (2021).
In all, about 48,000 compounds went through this assay and about 13,000 (27%) showed an effect of 50% or more. The list shows a part of the results.

These compounds were tested on Wolbachia pipientis (assay: Anti-Wolbachia Cell-Based Screen). Settings: 5 µM.
Assay type: functional
Set-up: scale not given: in the data most compounds retested in dose-response had high values

SMILES	Percent Effect [%]
O=C(NC1CC1)c1cc(NC(=O)N2CCCC2)ccc1Cl	-51.77
O=C(c1cccc(Cl)c1F)N1CCOC2(CNCCOC2)C1 (centres undefined)	-25.29
Cc1cc(C)nc(N2CCC(c3ccnc(N(C)C)n3)CC2)n1	86.89
CNC(=O)C1(c2cnccn2)CCCN1C(=O)c1ncccc1C (centres undefined)	109.2
Cc1nc(C(C)(C)C)sc1C(=O)NCCn1ccnc1	6.238
CN(C)CC1CSCCCN1S(=O)(=O)Cc1ccc(C(F)(F)F)cc1 (centres undefined)	-4.653
Cc1ccccc1S(=O)(=O)NC(=O)C1(c2ccccc2)CCC1	93.86
CC(C)c1n[nH]c(C2CN(C(=O)c3ccnc(C4CC4)n3)CCO2)n1 (centres undefined)	106.2
CC(C)CN1CC2(CCN(C(=O)C3CSC(C)(C)C(=O)N3)CC2)CC1=O (centres undefined)	-2.858
CCC(Nc1nccc(C2CCCC2)n1)c1ccncc1 (centres undefined)	-45.04
CCc1nccn1C1CCCN(C(=O)c2ccc(OC)c(OC)c2)C1 (centres undefined)	97.86
CC(=O)N1[C@H](Cn2cncn2)C[C@@H]2CN(Cc3nccs3)CC[C@@H]21	4.372
O=C(CCc1cn[nH]c1)N1C[C@@H](CN2CCOCC2)C[C@H](CO)C1	10.13
Cc1ccc(OCCN(C)S(=O)(=O)N2CCOCC2)cc1	-11.92
COCCc1ncc(CN2C[C@H](C3CC3)[C@@H](N)C2)cn1	-19.64
CCc1ncc2c(n1)CN(C(=O)CCCc1ccc(OC)cc1)C2	-1.775
N#Cc1ccc2c(c1)CN(C(=O)c1nc[nH]n1)C2c1cnco1 (centres undefined)	-15.48
Cc1n[nH]c(CCC(=O)N2CCOC(Cc3ccc(F)cc3)C2)c1C (centres undefined)	14.83
CC(=O)N1CCCCCC1C1CCN(Cc2nnc(C(C)(C)C)o2)CC1.Cl (centres undefined)	-4.894
CN(c1ncnc2c1CCC2)C1CCCN(c2cccnn2)C1 (centres undefined)	4.941
N#Cc1ccc(CNC(=O)NCCNC(=O)C2CCCC2)c(F)c1	4.725
CC(C)n1ccnc1C1CCCN(c2ccccn2)C1 (centres undefined)	3.899

SMILES	Percent Effect [%]
Cc1n[nH]c(CN2CCN(CC3CC3)[C@@H]3CS(=O)(=O)C[C@@H]32)n1	6.272
Cc1cc(NCC2CCCO2)cc(=O)n1C (centres undefined)	135.4
NC(=O)COc1cccc(C(=O)N2CCCC(n3ccnc3)C2)c1 (centres undefined)	2.122
Cc1nn(C)c(C)c1C1COCCN1C(=O)CSC(C)(C)C (centres undefined)	-11.83
CCc1cc(NC(=O)c2cccc(OCC(F)(F)F)n2)[nH]n1	-13.74
CN1CCN(CC[C@@H]2CC[C@H](O)[C@@H](C(=O)Nc3ccccc3)O2)CC1	-5.857
O=C(c1cc(C2CCCCN2C(=O)C2CCC2)n[nH]1)N1CCOCC1 (centres undefined)	97.85
Cn1ccnc1CN(CCO)Cc1ccc(C(F)(F)F)cc1	-12.47
COc1cccc(CC(=O)N2CC[C@@H]3NC(=O)CC[C@@H]32)c1	-6.606
Cc1ccc(C(=O)N2CCCC(CNS(=O)(=O)C(C)C)C2)cc1 (centres undefined)	-19.42
c1ccc(-c2nc(CN3CCOC(Cn4cncn4)C3)cs2)cc1 (centres undefined)	125.5
COCc1nccc(C2CCCN(Cc3ccc(SC)cc3)C2)n1 (centres undefined)	-16.87
Cn1nc(COc2cncnc2)c2c1CCN(Cc1ccco1)C2.O=C(O)C(F)(F)F	2.599
CCOC(=O)c1sc2ccsc2c1CN.Cl	-6.159
CN(CC1CCCC1)C(=O)c1cn(C)nc1-c1cccnc1	-17.59
O=C(NS(=O)(=O)Cc1cc(-c2ccccc2)no1)C1CCOCC1	-7.495
NC(=O)c1ccc(OCCCN2CCC3(CC2)OCCCC3O)cc1 (centres undefined)	101.3
CCCc1n[nH]c(C2CN(C(=O)c3ccco3)CCO2)n1 (centres undefined)	-0.9471
CCc1cc(NC(C)(C)C)nc(N2CCOCC2)n1	-8.862
Cc1cnccc1CN1CC[C@H](Oc2cccc(F)c2)[C@@](C)(O)C1	130.7
CN1Cc2[nH]nc(COCC3CC3)c2C1.O=C(O)C(F)(F)F.O=C(O)C(F)(F)F	-7.545
COCCN1Cc2nccn2CC(COCc2csc(C)n2)C1.O=C(O)C(F)(F)F.O=C(O)C(F)(F)F (centres undefined)	102.1

SMILES	Percent Effect [%]
CCNC(=O)CCC(=O)N1CCC(Oc2cc(C)ccc2C)CC1	108
Cc1cc(=O)c2ccccc2n1CC1CCN(C(C)C)C1 (centres undefined)	-7.176
COc1ccc(N2CCN(C(=O)CCn3nccc3C)C(C)C2)cc1 (centres undefined)	-2.814
CNC(=O)CCc1cc(C)nc(C2CCN(c3cnccn3)CC2)c1	163
O=C(Nc1ccc(F)cc1)C1CCc2ccccc2N1 (centres undefined)	3.241
CN1CC(=O)N(c2cccc(F)c2)CC12CCN(Cc1ccncc1)C2.O=C(O)C(F)(F)F.O=C(O)C(F)(F)F (centres undefined)	-24.86
CCC(CC)c1cc(CNC(=O)N2CCCC(C(=O)NC)C2)on1 (centres undefined)	-0.3036
Cc1noc(CCCC(=O)NC(C)c2cccnc2)n1 (centres undefined)	-10.11
CCCc1n[nH]cc1C(=O)N1CCC(c2nccn2CCOC)CC1	-3.808
Cn1ccnc1CN1CCCN(C(=O)c2ccc3[nH]nnc3c2)CC1	102.4
CN(CCOc1cccc(CN)c1)C1CCOCC1	3.585
CCN(CC(=O)N(C)C)C(=O)c1cc(-c2cccc(Cl)c2)no1	-0.1751
CCc1csc(C2CCCN(C(=O)c3cc(C4CC4)[nH]n3)C2)n1 (centres undefined)	98.97
Cc1ccc2occ(CN3CCN(c4ncccn4)CC3)c(=O)c2c1	-23.78
CCn1cc(CN2CCCN(C(=O)CCc3nccs3)CC2)cn1	73.27
CCCN(CC)Cn1ncc2cn(-c3ccccc3)nc2c1=O	21.01
O=C(Cc1cccs1)NCC1(O)CCSCC1	3.486
O=C(COc1coc(CN2CCCC2)cc1=O)NCc1ccccc1Cl	13.29
Cc1nonc1CC(=O)N1CCC2(CCCN(C3CCOCC3)C2=O)C1 (centres undefined)	111.8
O=C(CC1CSc2nccc(=O)n21)NCc1ccco1 (centres undefined)	9.661
